{"source": "the supplement of paper PMC3334620", "note": "The full ranking holds about 33,000 sequences; the median of “E-score (-0.5 to 0.5)” is about -0.0059, and the highest 2% start at about 0.26. Only a selection was taken, and the highest values are over-represented in it overall."}
{"target": "T1, Cin5 (UniProt P40917)", "T1 sequence": "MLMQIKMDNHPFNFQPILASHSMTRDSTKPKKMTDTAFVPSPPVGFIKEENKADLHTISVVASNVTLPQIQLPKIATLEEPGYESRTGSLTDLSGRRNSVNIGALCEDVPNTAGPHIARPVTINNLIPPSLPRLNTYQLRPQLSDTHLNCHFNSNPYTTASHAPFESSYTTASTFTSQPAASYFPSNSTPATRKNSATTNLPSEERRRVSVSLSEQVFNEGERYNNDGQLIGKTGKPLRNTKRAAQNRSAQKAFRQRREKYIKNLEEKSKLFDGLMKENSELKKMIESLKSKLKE", "test": "PBM E-score (8-mer binding enrichment) (E-score (-0.5 to 0.5)); higher = stronger / more preferred TF binding", "settings": "protein concentration: 100 nM; construct: GST-full length", "description": "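Universal 'all 10-mer' protein binding microarrays (Agilent AMADID 015681) probed with GST-tagged S. cerevisiae TFs (full-length or DBD) made by in vitro transcription/translation (PURExpress), about 100-200 nM. Bound TF was detected with fluorescent anti-GST. Each ungapped 8-mer (which stands for itself and its reverse complement) is scored by the PBM enrichment score (E-score), a modified Wilcoxon-Mann-Whitney statistic from -0.5 to +0.5, computed with the Universal PBM Analysis Suite. Scale: above 0.35 generally sequence-specific binding.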"}
{"sequence": "AACATACG", "PBM E-score": 0.171}
{"sequence": "ATATTCCA", "PBM E-score": 0.274}
{"sequence": "ATAGGCAA", "PBM E-score": 0.157}
{"sequence": "ACATAATG", "PBM E-score": 0.204}
{"sequence": "TATATACA", "PBM E-score": 0.187}
{"sequence": "ATTGGCGG", "PBM E-score": -0.0494}
{"sequence": "GGTAATAC", "PBM E-score": 0.168}
{"sequence": "GCAATTTA", "PBM E-score": 0.137}
{"sequence": "GGGGCACC", "PBM E-score": -0.367}
{"sequence": "ATAATATC", "PBM E-score": 0.221}
{"sequence": "GTTAGCTA", "PBM E-score": 0.0147}
{"sequence": "ACCAAGCC", "PBM E-score": -0.172}
{"sequence": "ACGAAGAG", "PBM E-score": -0.0165}
{"sequence": "ATTACCAC", "PBM E-score": 0.151}
{"sequence": "AGGGATTA", "PBM E-score": 0.0341}
{"sequence": "GAGCGGTA", "PBM E-score": -0.0453}
{"sequence": "CCGTTGGC", "PBM E-score": -0.124}
{"sequence": "GGTATAAA", "PBM E-score": 0.154}
{"sequence": "GACAGTCA", "PBM E-score": -0.165}
{"sequence": "CGCAACTC", "PBM E-score": 0.103}
{"sequence": "AGATTACC", "PBM E-score": 0.14}
{"sequence": "AGCGGTAT", "PBM E-score": 0.158}
{"sequence": "TATGTAAA", "PBM E-score": 0.286}
{"sequence": "ATGTATCG", "PBM E-score": 0.232}
{"sequence": "GCCTCCGC", "PBM E-score": -0.203}
{"sequence": "CTATAAAC", "PBM E-score": -0.00307}
{"sequence": "AGGTATCC", "PBM E-score": 0.0225}
{"sequence": "CGCATCGA", "PBM E-score": 0.182}
{"sequence": "GAAACTGA", "PBM E-score": -0.17}
{"sequence": "AATTAGTC", "PBM E-score": 0.26}
{"sequence": "ATTAGTAC", "PBM E-score": 0.173}
{"sequence": "AGTGAGTA", "PBM E-score": 0.284}
{"sequence": "AACATAAG", "PBM E-score": 0.328}
{"sequence": "ACCATTGC", "PBM E-score": 0.0233}
{"sequence": "TCTAATCA", "PBM E-score": 0.231}
{"sequence": "TATCGATA", "PBM E-score": 0.0449}
{"sequence": "AATCATTG", "PBM E-score": 0.207}
{"sequence": "CGCGCTGA", "PBM E-score": 0.104}
{"sequence": "GATTACAC", "PBM E-score": 0.233}
{"sequence": "AAAATGGT", "PBM E-score": 0.216}
{"sequence": "CAGTATTA", "PBM E-score": 0.294}
{"sequence": "AATGCAAG", "PBM E-score": 0.00342}
{"sequence": "CAAAGATA", "PBM E-score": 0.12}
{"sequence": "CTGCTGTC", "PBM E-score": -0.0623}
{"sequence": "TCAATCAA", "PBM E-score": 0.173}
{"sequence": "ACATAATA", "PBM E-score": 0.364}
{"sequence": "CATTAGTC", "PBM E-score": 0.0189}
{"sequence": "CTTATCAA", "PBM E-score": 0.278}
{"sequence": "CTAATCGA", "PBM E-score": 0.202}
{"sequence": "CTCGATTC", "PBM E-score": 0.119}
{"sequence": "AATATGAT", "PBM E-score": 0.297}
{"sequence": "CTTCAAAA", "PBM E-score": 0.0157}
{"sequence": "CACCCAGG", "PBM E-score": -0.237}
{"sequence": "CTGCTGAA", "PBM E-score": -0.212}
{"sequence": "TAATCCAA", "PBM E-score": 0.283}
{"sequence": "ATTATACC", "PBM E-score": 0.187}
{"sequence": "ATGATAAT", "PBM E-score": 0.272}
{"sequence": "CCCGATAA", "PBM E-score": -0.0584}
{"sequence": "ACATGGTG", "PBM E-score": 0.0908}
{"sequence": "TTAGCTAA", "PBM E-score": 0.343}
{"sequence": "AAGTATAA", "PBM E-score": 0.216}
{"sequence": "TAAGAACA", "PBM E-score": 0.29}
{"sequence": "AGCTTCCG", "PBM E-score": -0.0682}
{"sequence": "CAACGCCA", "PBM E-score": -0.074}
{"sequence": "GCATTCCA", "PBM E-score": -0.196}
{"sequence": "AACAGACT", "PBM E-score": 0.138}
{"sequence": "GGACCTGA", "PBM E-score": -0.107}
{"sequence": "ATTAATTG", "PBM E-score": 0.193}
{"sequence": "ATTTTGTG", "PBM E-score": 0.139}
{"sequence": "GATGACAA", "PBM E-score": 0.27}
{"sequence": "AATGGCAT", "PBM E-score": 0.32}
{"sequence": "CTCGCTTA", "PBM E-score": 0.346}
{"sequence": "CGATATTC", "PBM E-score": 0.0444}
{"sequence": "CGTCTCTA", "PBM E-score": -0.21}
{"sequence": "AACCAATA", "PBM E-score": 0.214}
{"sequence": "AATGGCAG", "PBM E-score": 0.0479}
{"sequence": "GCGCGCGC", "PBM E-score": 0.306}
{"sequence": "AACAAATA", "PBM E-score": 0.278}
{"sequence": "CATAATTA", "PBM E-score": 0.308}
{"sequence": "AGCCACCT", "PBM E-score": -0.192}
{"sequence": "CTGCTTAC", "PBM E-score": 0.402}
{"sequence": "AGTACATG", "PBM E-score": 0.118}
{"sequence": "AACGATAC", "PBM E-score": 0.0238}
{"sequence": "CGGGAACG", "PBM E-score": -0.00694}
{"sequence": "CTACAATA", "PBM E-score": 0.137}
{"sequence": "AGACTGCT", "PBM E-score": -0.00887}
{"sequence": "CAGTCAGC", "PBM E-score": -0.0612}
{"sequence": "GGGATTAA", "PBM E-score": 0.23}
{"sequence": "ACGGGCAT", "PBM E-score": -0.0832}
{"sequence": "GATAGTAA", "PBM E-score": 0.195}
{"sequence": "AGACCCAG", "PBM E-score": -0.097}
{"sequence": "AGGTAATA", "PBM E-score": 0.296}
{"sequence": "GATCAACA", "PBM E-score": -0.0699}
{"sequence": "CAAAAATA", "PBM E-score": 0.277}
{"sequence": "ATTAAAAA", "PBM E-score": 0.162}
{"sequence": "CTACGAAA", "PBM E-score": -0.0568}
{"sequence": "CATGTTGA", "PBM E-score": 0.293}
{"sequence": "GCGCGAGC", "PBM E-score": -0.0452}
{"sequence": "CCGATTAC", "PBM E-score": 0.23}
{"sequence": "ATATTTTC", "PBM E-score": 0.31}
{"sequence": "ATAAAAAT", "PBM E-score": 0.0935}
{"sequence": "CCACATAG", "PBM E-score": -0.0996}
{"sequence": "GACGCTTA", "PBM E-score": -0.059}
{"sequence": "TAACGTAA", "PBM E-score": 0.415}
{"sequence": "GTAATTTA", "PBM E-score": 0.27}
{"sequence": "CACGATAG", "PBM E-score": 0.139}
{"sequence": "GTTCAAAA", "PBM E-score": -0.105}
{"sequence": "GCTTTGTA", "PBM E-score": 0.174}
{"sequence": "GATGCTTA", "PBM E-score": 0.0868}
{"sequence": "CGGTTTGA", "PBM E-score": -0.0691}
{"sequence": "CATTACGA", "PBM E-score": 0.127}
{"sequence": "GGCAACCA", "PBM E-score": -0.0499}
{"sequence": "CTTATTGA", "PBM E-score": 0.125}
{"sequence": "GGTAAGCA", "PBM E-score": 0.318}
{"sequence": "GGACACCC", "PBM E-score": -0.226}
{"sequence": "ATAAGCTA", "PBM E-score": 0.2}
{"sequence": "AAGGAAAT", "PBM E-score": 0.0752}
{"sequence": "AGGGTGCA", "PBM E-score": -0.148}
{"sequence": "GTGCAGGA", "PBM E-score": -0.0289}
{"sequence": "AATTGTGC", "PBM E-score": 0.124}
{"sequence": "ATAGATAA", "PBM E-score": 0.267}
{"sequence": "ATGCTTAC", "PBM E-score": 0.265}
{"sequence": "ACGAGGTA", "PBM E-score": 0.0339}
{"sequence": "TAACAATA", "PBM E-score": 0.273}
{"sequence": "CATAAGCA", "PBM E-score": 0.336}
{"sequence": "AGGCGGAA", "PBM E-score": -0.0282}
{"sequence": "GTTTAATA", "PBM E-score": 0.143}
{"sequence": "AATAGAAT", "PBM E-score": 0.106}
{"sequence": "CAATAATG", "PBM E-score": 0.0624}
{"sequence": "AAGAAGAA", "PBM E-score": 0.0684}
{"sequence": "ATTACCAG", "PBM E-score": 0.18}
{"sequence": "GCACTTTA", "PBM E-score": -0.0367}
{"sequence": "ACGCTTAT", "PBM E-score": 0.101}
{"sequence": "CTAATCAG", "PBM E-score": 0.14}
{"sequence": "TATATCAA", "PBM E-score": 0.196}
{"sequence": "AATGATTC", "PBM E-score": 0.161}
{"sequence": "ATACATAC", "PBM E-score": 0.0724}
{"sequence": "CAAGAACA", "PBM E-score": -0.0469}
{"sequence": "GCTGGGCA", "PBM E-score": -0.142}
{"sequence": "CGAATTAC", "PBM E-score": 0.0723}
{"sequence": "GACTGCCC", "PBM E-score": -0.188}
{"sequence": "ATTTGATA", "PBM E-score": 0.319}
{"sequence": "CTGTAGCA", "PBM E-score": -0.13}
{"sequence": "ACGAGTCA", "PBM E-score": -0.257}
{"sequence": "AGGGCCAA", "PBM E-score": -0.313}
{"sequence": "CAAGAATC", "PBM E-score": 0.133}
{"sequence": "ACGTCATC", "PBM E-score": 0.259}
{"sequence": "CAACTATC", "PBM E-score": 0.0334}
{"sequence": "CTATATTC", "PBM E-score": 0.0546}
{"sequence": "ACTGCAAC", "PBM E-score": -0.0484}
{"sequence": "CTTATTAC", "PBM E-score": 0.236}
{"sequence": "AATACAAA", "PBM E-score": 0.342}
{"sequence": "ATGATTTG", "PBM E-score": 0.123}
{"sequence": "CAGACTAG", "PBM E-score": -0.237}
{"sequence": "AAACAAAA", "PBM E-score": 0.137}
{"sequence": "CTGATTAA", "PBM E-score": 0.108}
{"sequence": "CATAAATA", "PBM E-score": 0.183}
{"sequence": "TACATCCA", "PBM E-score": 0.0256}
{"sequence": "TCAGGCAA", "PBM E-score": -0.0467}
{"sequence": "AAATATTC", "PBM E-score": 0.183}
{"sequence": "CATTATCG", "PBM E-score": 0.0028}
{"sequence": "AACCCTGC", "PBM E-score": -0.0766}
{"sequence": "CGTATTAC", "PBM E-score": 0.214}
{"sequence": "ATATTAGA", "PBM E-score": 0.159}
{"sequence": "CATCGAAA", "PBM E-score": -0.0105}
{"sequence": "AGATATGA", "PBM E-score": 0.272}
{"sequence": "AAATCCAG", "PBM E-score": 0.13}
{"sequence": "ACGAGCCC", "PBM E-score": -0.0676}
{"sequence": "ATAATTTC", "PBM E-score": 0.136}
{"sequence": "ATCAGCAA", "PBM E-score": 0.0322}
{"sequence": "CGTGAAAG", "PBM E-score": -0.0748}
{"sequence": "ATTTATTA", "PBM E-score": 0.306}
